# Results published in PubChem BioAssay AID1159580 (chemical genetic matrix, 2015).
# Out of some 5,500 compounds screened, about 2,000 (36%) were called active. About 18% were inconclusive and are not listed. This is one part of the list. A number with no mark means an inactive call. Rule as the data show it: active = normalized growth mostly below about 0.91 (no sharp cut-off); inconclusive = no clear call, values can overlap the other calls; inactive = mostly above about 0.92.
# Test: chemical genetic growth profiling, strain panel (AID 1159580);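 also: tested at 20 µM; growth read once vehicle control cultures reached saturation at 30 °C; 1 = growth at the plate median or of vehicle wells; lower values mean less growth of the strain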
# Settings: growth OD
compound,measurement,setting,value
CCC(=O)O[C@H]1[C@H](O[C@@H]2[C@@H](C)[C@H](O[C@H]3C[C@@](C)(OC)[C@@H](O)[C@H](C)O3)[C@@H](C)C(=O)O[C@H](CC)[C@@](C)(O)[C@H](O)[C@@H](C)C(=O)[C@H](C)C[C@@]2(C)O)O[C@H](C)C[C@@H]1N(C)C,normalized growth,"S. cerevisiae deletion strains, locus YJR066W, strain TOR1, active compounds read low",0.852
same,normalized growth,"S. cerevisiae deletion strains, locus YKL009W, strain mrt4, active compounds read low",0.932
same,normalized growth,"S. cerevisiae deletion strains, locus YKL068W, active compounds read low",1.04
same,normalized growth,"S. cerevisiae deletion strains, locus YKL085W, strain MDH1 (second series), active compounds read low",1
same,normalized growth,"S. cerevisiae deletion strains, locus YKL085W, strain MDH1, active compounds read low",1
same,normalized growth,"S. cerevisiae deletion strains, locus YKL160W, strain elf1, active compounds read low",0.924
same,normalized growth,"S. cerevisiae deletion strains, locus YKL190W, strain CNB1, active compounds read low",1.01
same,normalized growth,"S. cerevisiae deletion strains, locus YKR001C, strain vps1, active compounds read low",0.648 (active)
same,normalized growth,"S. cerevisiae deletion strains, locus YKR026C, strain gcn3, active compounds read low",1.03
same,normalized growth,"S. cerevisiae deletion strains, locus YKR091W, strain srl3, active compounds read low",1.02
same,normalized growth,"S. cerevisiae deletion strains, locus YLL001W, strain dnm1, active compounds read low",0.87 (active)
same,normalized growth,"S. cerevisiae deletion strains, locus YLL026W, active compounds read low",0.942
same,normalized growth,"S. cerevisiae deletion strains, locus YLL041C, strain sdh2, active compounds read low",1
same,normalized growth,"S. cerevisiae deletion strains, locus YLR027C, strain aat2, active compounds read low",0.893 (active)
same,normalized growth,"S. cerevisiae deletion strains, locus YLR039C, strain RIC1, active compounds read low",0.865
same,normalized growth,"S. cerevisiae deletion strains, locus YLR058C, strain SHM2, active compounds read low",0.968
same,normalized growth,"S. cerevisiae deletion strains, locus YLR102C, strain apc9, active compounds read low",1.01
same,normalized growth,"S. cerevisiae deletion strains, locus YLR113W, strain HOG1, active compounds read low",1.02
same,normalized growth,"S. cerevisiae deletion strains, locus YLR221C, strain rsa3, active compounds read low",0.796 (active)
same,normalized growth,"S. cerevisiae deletion strains, locus YLR258W, strain gsy2, active compounds read low",0.902 (active)
same,normalized growth,"S. cerevisiae deletion strains, locus YLR262C, strain YPT6 (second series), active compounds read low",1.03
same,normalized growth,"S. cerevisiae deletion strains, locus YLR262C, strain YPT6, active compounds read low",0.882
same,normalized growth,"S. cerevisiae deletion strains, locus YLR268W, strain sec22, active compounds read low",0.988
same,normalized growth,"S. cerevisiae deletion strains, locus YLR320W, strain mms22, active compounds read low",0.596 (active)
same,normalized growth,"S. cerevisiae deletion strains, locus YLR330W, strain CHS5, active compounds read low",0.937
same,normalized growth,"S. cerevisiae deletion strains, locus YLR342W, strain FKS1 (second series), active compounds read low",1.05
same,normalized growth,"S. cerevisiae deletion strains, locus YLR342W, strain FKS1, active compounds read low",1.05
same,normalized growth,"S. cerevisiae deletion strains, locus YLR357W, strain rsc2, active compounds read low",0.759 (active)
same,normalized growth,"S. cerevisiae deletion strains, locus YLR370C, strain arc18, active compounds read low",1
same,normalized growth,"S. cerevisiae deletion strains, locus YLR371W, strain rom2, active compounds read low",0.935
same,normalized growth,"S. cerevisiae deletion strains, locus YLR384C, strain iki3, active compounds read low",1.02
same,normalized growth,"S. cerevisiae deletion strains, locus YLR418C, strain cdc73, active compounds read low",0.615 (active)
same,normalized growth,"S. cerevisiae deletion strains, locus YML016C, strain PPZ1, active compounds read low",1
same,normalized growth,"S. cerevisiae deletion strains, locus YML032C, strain rad52, active compounds read low",0.946
same,normalized growth,"S. cerevisiae deletion strains, locus YML120C, strain ndi1, active compounds read low",0.905 (active)
same,normalized growth,"S. cerevisiae deletion strains, locus YML124C, strain tub3, active compounds read low",1.02
same,normalized growth,"S. cerevisiae deletion strains, locus YMR058W, strain fet3, active compounds read low",0.961
same,normalized growth,"S. cerevisiae deletion strains, locus YMR078C, strain ctf18, active compounds read low",0.988
same,normalized growth,"S. cerevisiae deletion strains, locus YMR125W, strain sto1, active compounds read low",0.765 (active)
same,normalized growth,"S. cerevisiae deletion strains, locus YMR129W, active compounds read low",1
same,normalized growth,"S. cerevisiae deletion strains, locus YMR205C, strain PFK2, active compounds read low",0.8 (active)
same,normalized growth,"S. cerevisiae deletion strains, locus YMR223W, strain ubp8, active compounds read low",0.982
same,normalized growth,"S. cerevisiae deletion strains, locus YMR231W, strain pep5, active compounds read low",0.984
same,normalized growth,"S. cerevisiae deletion strains, locus YMR263W, strain SAP30, active compounds read low",0.943
same,normalized growth,"S. cerevisiae deletion strains, locus YMR307W, strain GAS1, active compounds read low",0.463 (active)
same,normalized growth,"S. cerevisiae deletion strains, locus YNL067W, strain RPL9B, active compounds read low",0.948
same,normalized growth,"S. cerevisiae deletion strains, locus YNL071W, strain lat1, active compounds read low",0.309 (active)
same,normalized growth,"S. cerevisiae deletion strains, locus YNL128W, strain TEP1, active compounds read low",0.985
same,normalized growth,"S. cerevisiae deletion strains, locus YNL183C, strain NPR1, active compounds read low",0.857
same,normalized growth,"S. cerevisiae deletion strains, locus YNL209W, strain ssb2, active compounds read low",0.992
same,normalized growth,"S. cerevisiae deletion strains, locus YNL233W, strain BNI4, active compounds read low",0.853 (active)
same,normalized growth,"S. cerevisiae deletion strains, locus YNL248C, strain rpa49, active compounds read low",0.776 (active)
same,normalized growth,"S. cerevisiae deletion strains, locus YNL250W, strain rad50, active compounds read low",1.03
same,normalized growth,"S. cerevisiae deletion strains, locus YNL271C, strain bni1, active compounds read low",1.01
same,normalized growth,"S. cerevisiae deletion strains, locus YNL298W, strain CLA4, active compounds read low",0.952
same,normalized growth,"S. cerevisiae deletion strains, locus YNL307C, strain MCK1, active compounds read low",0.4 (active)
same,normalized growth,"S. cerevisiae deletion strains, locus YNL322C, strain KRE1 (second series), active compounds read low",0.943
same,normalized growth,"S. cerevisiae deletion strains, locus YNR049C, strain mso1, active compounds read low",1.01
same,normalized growth,"S. cerevisiae deletion strains, locus YNR052C, strain pop2, active compounds read low",1
same,normalized growth,"S. cerevisiae deletion strains, locus YOL006C, strain TOP1, active compounds read low",0.689
same,normalized growth,"S. cerevisiae deletion strains, locus YOL012C, strain htz1",0.653
same,normalized growth,"S. cerevisiae deletion strains, locus YOL147C, strain pex11, active compounds read low",0.977
same,normalized growth,"S. cerevisiae deletion strains, locus YOR001W, strain rrp6, active compounds read low",0.861 (active)
same,normalized growth,"S. cerevisiae deletion strains, locus YOR061W, strain CKA2, active compounds read low",1.01
same,normalized growth,"S. cerevisiae deletion strains, locus YOR069W, strain VPS5, active compounds read low",1
same,normalized growth,"S. cerevisiae deletion strains, locus YOR070C, strain gyp1, active compounds read low",0.93
same,normalized growth,"S. cerevisiae deletion strains, locus YOR080W, strain dia2, active compounds read low",0.977
same,normalized growth,"S. cerevisiae deletion strains, locus YOR083W, strain WHI5, active compounds read low",0.829 (active)
same,normalized growth,"S. cerevisiae deletion strains, locus YOR106W, strain vam3, active compounds read low",0.75 (active)
same,normalized growth,"S. cerevisiae deletion strains, locus YOR136W, strain idh2, active compounds read low",0.978
same,normalized growth,"S. cerevisiae deletion strains, locus YOR144C, strain elg1, active compounds read low",1.01
same,normalized growth,"S. cerevisiae deletion strains, locus YOR184W, strain ser1, active compounds read low",0.936
same,normalized growth,"S. cerevisiae deletion strains, locus YOR231W, strain MKK1, active compounds read low",0.879
same,normalized growth,"S. cerevisiae deletion strains, locus YOR265W, strain rbl2, active compounds read low",0.982
same,normalized growth,"S. cerevisiae deletion strains, locus YOR270C, strain vph1, active compounds read low",0.3 (active)
same,normalized growth,"S. cerevisiae deletion strains, locus YOR290C, strain snf2, active compounds read low",0.786 (active)
same,normalized growth,"S. cerevisiae deletion strains, locus YOR316C, strain cot1, active compounds read low",1.01
same,normalized growth,"S. cerevisiae deletion strains, locus YPL051W, strain arl3, active compounds read low",0.921
same,normalized growth,"S. cerevisiae deletion strains, locus YPL055C, strain LGE1, active compounds read low",0.894
same,normalized growth,"S. cerevisiae deletion strains, locus YPL078C, strain atp4, active compounds read low",0.635 (active)
same,normalized growth,"S. cerevisiae deletion strains, locus YPL106C, strain sse1, active compounds read low",1.06
same,normalized growth,"S. cerevisiae deletion strains, locus YPL240C, strain hsp82, active compounds read low",0.904 (active)
same,normalized growth,"S. cerevisiae deletion strains, locus YPL256C, strain CLN2, active compounds read low",0.953
same,normalized growth,"S. cerevisiae deletion strains, locus YPR119W, strain clb2, active compounds read low",1.02
same,normalized growth,"S. cerevisiae deletion strains, locus YPR141C, strain kar3, active compounds read low",1.06
same,normalized growth,"S. cerevisiae deletion strains, locus YPR163C, strain tif3, active compounds read low",0.829 (active)
same,normalized growth,"S. cerevisiae deletion strains, locus YPR167C, strain met16, active compounds read low",0.994
same,normalized growth,"S. cerevisiae deletion strains, strain wtn01, active compounds read low",0.968
same,normalized growth,"S. cerevisiae strains, strain wild type, active compounds read low",0.974
